Experimental data: PubChem BioAssay (NCI)
The panel holds about 83,000 compounds, 20% with a hit somewhere; the sample as a whole holds those more often.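 The endpoint reported here, percent growth, reads 100 for growth as untreated, 0 for no net growth and -100 for all cells dead.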 Values without a mark were called inactive. The source made the active and inactive calls. How the source made its calls: active means growth percent below 10; inactive means the rest.

Test system: A549/ATCC NSCLC
Assay: NCI-60 one-dose screen, 48 h (100 = growth as untreated, 0 = no growth, -100 = all killed)
Details: 10 µM unless noted

SMILES | growth
COc1ccc(/C(=C\c2cc(OC)c(OC)c(OC)c2)C(=O)N2CCNCC2)cc1 | 90.4%
O=c1c2sc3ncc(Cl)cc3c2nnn1-c1cccc(Cl)c1 | 42.5%
F | 18% [6.87 mM]
CC1=C(C(=O)Nc2ccc(F)cc2)C(c2ccc(C)cc2)C2=C(CC(C)(C)CC2=O)N1 (stereo unspecified) | 92.4%
CC[C@H](Nc1nc(N)nc(C2CC2)c1C#N)c1nc2cccc(NCc3ccc(C(=O)NO)cc3)c2c(=O)n1-c1ccccc1 | -30.6% (active)
CC(C)N1CCN(c2ccncc2S(=O)(=O)N2CCN(C)CC2)CC1 | 101%
c1ccc(C(CC2=NCCCN2)c2ccccc2)cc1 | 91.7%
Clc1ccc2c(c1)-c1ccccc1C1=NCCN12 | 13%
O=C(C=P(c1ccccc1)(c1ccccc1)c1ccccc1)CCl | 23.1%
COc1cc(/C=C/C(=O)c2ccc(NC(=O)CSc3nnc(-c4ccc(Cl)cc4)n3-c3ccccc3)cc2)cc(OC)c1OC | 69.8%
OC(c1cc2cc(Cl)ccc2c2cc(C(F)(F)F)ccc12)C1CCCCN1 (stereo unspecified) | -85.9% (active)
Clc1cc(Br)ccc1-c1ccc(CNCC2CCNCC2)o1 | 17%
CN1CCN(Cc2ccc(NC(=O)c3cncc(C#Cc4ncc5cnccn45)c3)cc2C(F)(F)F)CC1 | 74.2%
CC1=C(C(=O)Nc2ccc(F)cc2)C(c2ccc(Cl)cc2)C2=C(CC(C)(C)CC2=O)N1 (stereo unspecified) | 78.3%
CCOC(=O)c1ccc(N(CCC(=O)O)C(C)=O)cc1 | 104%
O=c1[nH]c2cc(Cl)c(Cl)cc2o1 | 114%
CC(COC(=O)c1ccccc1)N1CC2CCC(C1)O2 (stereo unspecified) | 100%
CC[C@H](Nc1nc(C)nc(N)c1C#N)c1nc2cccc(NCc3ccc(C(=O)NO)cc3)c2c(=O)n1-c1ccccc1 | -31% (active)
Cc1cc(NC(=O)C2c3ccccc3C(=O)N(CC(C)C)C2c2cccs2)no1 (stereo unspecified) | 35.3%

SMILES | growth
Clc1ccc2c(c1)-n1cccc1C(c1ccc3ccccc3c1)=NC2 | 121%
CCC1CCc2nc3sc(C(=O)Nc4cccc(F)c4)c(N)c3cc2C1 (stereo unspecified) | 66.3%
CCn1c(CN2CCN(Cc3ccccc3)CC2)nc2cc(NC(=O)c3cccs3)ccc21 | -72.9% (active)
CCN(CC)CCCNc1cccc2c(C)cc(OC)nc12 | 94.8%
COc1ccc(-c2cn(-c3cccc(C(=O)/C=C/c4ccc(O)c(OC)c4)c3)c(=O)[nH]2)cc1 | 31.5%
COc1ccc(/C=c2\c(=O)n(-c3ccccc3)c3nn4c(n23)=NNC42CCCCC2)cc1 | 104%
CCNC(=S)N(Cc1ccccc1)Cc1ccccc1 | 98.4%
CCCCCCCCCCCCCCCc1cc(O)ccc1[N+](=O)[O-] | 96.8%
COC1=CC(c2ccc[nH]2)=N/C1=C\c1[nH]c(C)c(C(=O)CCCCCCCCC(=O)O[C@H]2CC[C@H]3C4CCc5cc(O)ccc5C4CC[C@]23C)c1C (stereo partly specified) | 4.12% (active)
CCc1oc2ccccc2c1C(=O)c1cc(I)c(O)c(I)c1 | 40.3%
Cc1ccc(N=CNN=C(N)N)cc1 | 100%
CCCCN(CCCC)CCCN=c1nc2c(c(N)n1-c1ccccc1)c(=S)n(-c1ccccc1)c(=S)n2-c1ccccc1 | -38.4% (active)
[Ag].[Ag].[NH-]S(=O)(=O)c1ccc(N=Nc2cc(N=Nc3ccc(S([NH-])(=O)=O)cc3)c3c(NC(=O)C(Cl)Cl)cccc3c2OC(=O)C(Cl)Cl)cc1.[c-]1nccs1.[c-]1nccs1 | 83.5%
COc1cc(NCCCCC(C)N)c2nccc(C)c2c1 (stereo unspecified) | 101%
COC(=O)C(C)NC1=C(Cl)C(=O)C(NC(C)C(=O)OC)=C(Cl)C1=O (stereo unspecified) | 98.9%
COc1cc2nccc(Oc3ccc(NC(=O)C4(C(=O)Nc5ccc(F)cc5)CC4)cc3)c2cc1OC(=O)c1ccc(N)cc1 | 33.6%
O=C(NO)c1ccc(NCc2csc3ccccc23)cc1 | 70.3%
COc1ccc2[nH]c(O)c(/C=c3/ccc4c(c3)N=C(c3ccc(F)cc3)N=4)c2c1 | 37.6%
CCN(CC)CCCC(C)N/C(c1cccc(OC)c1)=c1\c(=O)[nH]n(-c2c3ccccc3nc3ccccc23)c(=O)\c1=C(/NC(C)CCCN(CC)CC)c1cccc(OC)c1 (stereo unspecified) | -59.2% (active)

Test system: 786-0 renal
Assay: as above
Details: 10 µM unless noted

SMILES | growth
COc1ccc(/C(=C\c2cc(OC)c(OC)c(OC)c2)C(=O)N2CCNCC2)cc1 | 103%
O=c1c2sc3ncc(Cl)cc3c2nnn1-c1cccc(Cl)c1 | 72.5%
F | -1.01% [6.87 mM] (active)
CC1=C(C(=O)Nc2ccc(F)cc2)C(c2ccc(C)cc2)C2=C(CC(C)(C)CC2=O)N1 (stereo unspecified) | 97.2%
CC[C@H](Nc1nc(N)nc(C2CC2)c1C#N)c1nc2cccc(NCc3ccc(C(=O)NO)cc3)c2c(=O)n1-c1ccccc1 | -9.68% (active)
CC(C)N1CCN(c2ccncc2S(=O)(=O)N2CCN(C)CC2)CC1 | 98.6%
c1ccc(C(CC2=NCCCN2)c2ccccc2)cc1 | 107%
Clc1ccc2c(c1)-c1ccccc1C1=NCCN12 | 44.8%
O=C(C=P(c1ccccc1)(c1ccccc1)c1ccccc1)CCl | -75.8% (active)
COc1cc(/C=C/C(=O)c2ccc(NC(=O)CSc3nnc(-c4ccc(Cl)cc4)n3-c3ccccc3)cc2)cc(OC)c1OC | 79%
OC(c1cc2cc(Cl)ccc2c2cc(C(F)(F)F)ccc12)C1CCCCN1 (stereo unspecified) | -67.5% (active)
Clc1cc(Br)ccc1-c1ccc(CNCC2CCNCC2)o1 | 42.3%
CN1CCN(Cc2ccc(NC(=O)c3cncc(C#Cc4ncc5cnccn45)c3)cc2C(F)(F)F)CC1 | 71.5%
CC1=C(C(=O)Nc2ccc(F)cc2)C(c2ccc(Cl)cc2)C2=C(CC(C)(C)CC2=O)N1 (stereo unspecified) | 88.3%
CCOC(=O)c1ccc(N(CCC(=O)O)C(C)=O)cc1 | 104%
O=c1[nH]c2cc(Cl)c(Cl)cc2o1 | 97.1%
CC(COC(=O)c1ccccc1)N1CC2CCC(C1)O2 (stereo unspecified) | 99.8%
CC[C@H](Nc1nc(C)nc(N)c1C#N)c1nc2cccc(NCc3ccc(C(=O)NO)cc3)c2c(=O)n1-c1ccccc1 | 5.71% (active)
Cc1cc(NC(=O)C2c3ccccc3C(=O)N(CC(C)C)C2c2cccs2)no1 (stereo unspecified) | -32.6% (active)

SMILES | growth
Clc1ccc2c(c1)-n1cccc1C(c1ccc3ccccc3c1)=NC2 | 88.7%
CCC1CCc2nc3sc(C(=O)Nc4cccc(F)c4)c(N)c3cc2C1 (stereo unspecified) | 83.1%
CCn1c(CN2CCN(Cc3ccccc3)CC2)nc2cc(NC(=O)c3cccs3)ccc21 | -67.8% (active)
CCN(CC)CCCNc1cccc2c(C)cc(OC)nc12 | 94.6%
COc1ccc(-c2cn(-c3cccc(C(=O)/C=C/c4ccc(O)c(OC)c4)c3)c(=O)[nH]2)cc1 | 34.5%
COc1ccc(/C=c2\c(=O)n(-c3ccccc3)c3nn4c(n23)=NNC42CCCCC2)cc1 | 106%
CCNC(=S)N(Cc1ccccc1)Cc1ccccc1 | 107%
CCCCCCCCCCCCCCCc1cc(O)ccc1[N+](=O)[O-] | 97.9%
COC1=CC(c2ccc[nH]2)=N/C1=C\c1[nH]c(C)c(C(=O)CCCCCCCCC(=O)O[C@H]2CC[C@H]3C4CCc5cc(O)ccc5C4CC[C@]23C)c1C (stereo partly specified) | 19.9%
CCc1oc2ccccc2c1C(=O)c1cc(I)c(O)c(I)c1 | 62%
Cc1ccc(N=CNN=C(N)N)cc1 | 115%
CCCCN(CCCC)CCCN=c1nc2c(c(N)n1-c1ccccc1)c(=S)n(-c1ccccc1)c(=S)n2-c1ccccc1 | -100% (active)
[Ag].[Ag].[NH-]S(=O)(=O)c1ccc(N=Nc2cc(N=Nc3ccc(S([NH-])(=O)=O)cc3)c3c(NC(=O)C(Cl)Cl)cccc3c2OC(=O)C(Cl)Cl)cc1.[c-]1nccs1.[c-]1nccs1 | 106%
COc1cc(NCCCCC(C)N)c2nccc(C)c2c1 (stereo unspecified) | 83.7%
COC(=O)C(C)NC1=C(Cl)C(=O)C(NC(C)C(=O)OC)=C(Cl)C1=O (stereo unspecified) | 105%
COc1cc2nccc(Oc3ccc(NC(=O)C4(C(=O)Nc5ccc(F)cc5)CC4)cc3)c2cc1OC(=O)c1ccc(N)cc1 | -17.4% (active)
O=C(NO)c1ccc(NCc2csc3ccccc23)cc1 | 71.3%
COc1ccc2[nH]c(O)c(/C=c3/ccc4c(c3)N=C(c3ccc(F)cc3)N=4)c2c1 | -30.1% (active)
CCN(CC)CCCC(C)N/C(c1cccc(OC)c1)=c1\c(=O)[nH]n(-c2c3ccccc3nc3ccccc23)c(=O)\c1=C(/NC(C)CCCN(CC)CC)c1cccc(OC)c1 (stereo unspecified) | 3.27% (active)
